Experimental data published in PubChem BioAssay AID1159580 (chemical genetic matrix, 2015).
Screen size: about 5,500 compounds; about 2,000 (36%) were called active. Inconclusive results (about 18%) are left out. No stated cut-off is given here; in the data, active means normalized growth mostly below about 0.91 (no sharp cut-off); inconclusive means no clear call, values can overlap the other calls; inactive means mostly above about 0.92. The list shows a part of the results.

Assay: chemical genetic growth profiling, strain panel (AID 1159580);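 further: tested at 20 µM; growth read once vehicle control cultures reached saturation at 30 °C; 1 = growth at the plate median or of vehicle wells; lower values mean less growth of the strain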
Settings: growth OD
[1] = S. cerevisiae deletion strains, locus YAL013W, strain DEP1, active compounds read low
[2] = S. cerevisiae deletion strains, locus YBR229C, strain ROT2, active compounds read low
[3] = S. cerevisiae deletion strains, locus YCL061C, strain MRC1, active compounds read low
[4] = S. cerevisiae deletion strains, locus YDL101C, strain DUN1, active compounds read low
[5] = S. cerevisiae deletion strains, locus YDL134C, strain PPH21, active compounds read low
[6] = S. cerevisiae deletion strains, locus YDR150W, strain NUM1, active compounds read low
[7] = S. cerevisiae deletion strains, locus YEL061C, strain CIN8, active compounds read low
[8] = S. cerevisiae deletion strains, locus YGR078C, strain PAC10, active compounds read low
[9] = S. cerevisiae deletion strains, locus YHR030C, strain SLT2, active compounds read low
[10] = S. cerevisiae deletion strains, locus YHR087W, strain rtc3, active compounds read low
[11] = S. cerevisiae deletion strains, locus YJR043C, strain POL32, active compounds read low
[12] = S. cerevisiae deletion strains, locus YJR075W, strain HOC1, active compounds read low
[13] = S. cerevisiae deletion strains, locus YLR039C, strain RIC1, active compounds read low
[14] = S. cerevisiae deletion strains, locus YLR058C, strain SHM2 (second series), active compounds read low
[15] = S. cerevisiae deletion strains, locus YLR085C, strain ARP6, active compounds read low
[16] = S. cerevisiae deletion strains, locus YLR262C, strain YPT6, active compounds read low
[17] = S. cerevisiae deletion strains, locus YML094W, strain GIM5, active compounds read low
[18] = S. cerevisiae deletion strains, locus YMR219W, strain ESC1, active compounds read low
[19] = S. cerevisiae deletion strains, locus YMR263W, strain SAP30, active compounds read low
[20] = S. cerevisiae deletion strains, locus YNL153C, strain GIM3, active compounds read low
[21] = S. cerevisiae deletion strains, locus YNL298W, strain CLA4 (second series), active compounds read low
[22] = S. cerevisiae deletion strains, locus YNL322C, strain KRE1, active compounds read low
[23] = S. cerevisiae deletion strains, locus YNR030W, strain Alg12, active compounds read low
[24] = S. cerevisiae deletion strains, locus YOL006C, strain TOP1, active compounds read low
[25] = S. cerevisiae deletion strains, locus YPL055C, strain LGE1, active compounds read low
[26] = S. cerevisiae deletion strains, locus YPL241C, strain CIN2, active compounds read low
[27] = S. cerevisiae deletion strains, locus YPR135W, strain CTF4, active compounds read low
[28] = S. cerevisiae strains, strain wild type, active compounds read low
[29] = S. cerevisiae deletion strains, locus YAR019C, strain CDC15, active compounds read low
[30] = S. cerevisiae deletion strains, locus YBL105C, strain PKC1, active compounds read low
[31] = S. cerevisiae deletion strains, locus YBR135W, strain CKS1, active compounds read low
[32] = S. cerevisiae deletion strains, locus YBR136W, strain MEC1, active compounds read low
[33] = S. cerevisiae deletion strains, locus YBR160W, strain CDC28, active compounds read low
[34] = S. cerevisiae deletion strains, locus YDL017W, strain CDC7, active compounds read low
[35] = S. cerevisiae deletion strains, locus YDL028C, strain MPS1, active compounds read low
[36] = S. cerevisiae deletion strains, locus YDL108W, strain KIN28, active compounds read low
[37] = S. cerevisiae deletion strains, locus YDL132W, strain cdc53, active compounds read low
[38] = S. cerevisiae deletion strains, locus YDL214C, strain PRR2, active compounds read low
[39] = S. cerevisiae deletion strains, locus YDR052C, strain DBF4, active compounds read low
[40] = S. cerevisiae deletion strains, locus YDR054C, strain cdc34, active compounds read low
[41] = S. cerevisiae deletion strains, locus YDR226W, strain ADK1, active compounds read low
[42] = S. cerevisiae deletion strains, locus YDR477W, strain SNF1, active compounds read low
[43] = S. cerevisiae deletion strains, locus YER123W, strain YCK3, active compounds read low
[44] = S. cerevisiae deletion strains, locus YER133W, strain GLC7, active compounds read low
[45] = S. cerevisiae deletion strains, locus YFL009W, strain cdc4, active compounds read low
[46] = S. cerevisiae deletion strains, locus YFL029C, strain CAK1, active compounds read low
[47] = S. cerevisiae deletion strains, locus YFR003C, strain YPI1, active compounds read low
[48] = S. cerevisiae deletion strains, locus YFR019W, strain FAB1, active compounds read low
[49] = S. cerevisiae deletion strains, locus YFR028C, strain CDC14, active compounds read low
[50] = S. cerevisiae deletion strains, locus YGR040W, strain KSS1, active compounds read low
[51] = S. cerevisiae deletion strains, locus YGR052W, strain FMP48, active compounds read low
[52] = S. cerevisiae deletion strains, locus YGR092W, strain DBF2, active compounds read low
[53] = S. cerevisiae deletion strains, locus YHR079C, strain IRE1, active compounds read low
[54] = S. cerevisiae deletion strains, locus YHR082C, strain KSP1, active compounds read low
[55] = S. cerevisiae deletion strains, locus YHR205W, strain SCH9, active compounds read low
[56] = S. cerevisiae deletion strains, locus YIL147C, strain SLN1, active compounds read low
[57] = S. cerevisiae deletion strains, locus YJL095W, strain BCK1, active compounds read low
[58] = S. cerevisiae deletion strains, locus YJL128C, strain PBS2, active compounds read low
[59] = S. cerevisiae deletion strains, locus YJL157C, strain FAR1, active compounds read low
[60] = S. cerevisiae deletion strains, locus YJR016C, strain ILV3, active compounds read low
[61] = S. cerevisiae deletion strains, locus YJR066W, strain TOR1 (second series), active compounds read low
[62] = S. cerevisiae deletion strains, locus YJR066W, strain TOR1, active compounds read low
[63] = S. cerevisiae deletion strains, locus YKL048C, strain ELM1, active compounds read low
[64] = S. cerevisiae deletion strains, locus YKL067W, strain YNK1, active compounds read low
[65] = S. cerevisiae deletion strains, locus YKL101W, strain HSL1, active compounds read low
[66] = S. cerevisiae deletion strains, locus YKL193C, strain SDS22, active compounds read low
[67] = S. cerevisiae deletion strains, locus YKL203C, strain TOR2, active compounds read low
[68] = S. cerevisiae deletion strains, locus YLR113W, strain HOG1, active compounds read low
[69] = S. cerevisiae deletion strains, locus YLR133W, strain CKI1, active compounds read low
[70] = S. cerevisiae deletion strains, locus YLR403W, strain SFP1, active compounds read low
[71] = S. cerevisiae deletion strains, locus YML070W, strain DAK1, active compounds read low
[72] = S. cerevisiae deletion strains, locus YMR001C, strain CDC5, active compounds read low
[73] = S. cerevisiae deletion strains, locus YMR205C, strain PFK2 (second series), active compounds read low
[74] = S. cerevisiae deletion strains, locus YMR277W, strain FCP1, active compounds read low
[75] = S. cerevisiae deletion strains, locus YNL006W, strain LST8, active compounds read low
[76] = S. cerevisiae deletion strains, locus YNL020C, strain ARK1, active compounds read low
[77] = S. cerevisiae deletion strains, locus YNL161W, strain CBK1, active compounds read low
[78] = S. cerevisiae deletion strains, locus YNL183C, strain NPR1, active compounds read low
[79] = S. cerevisiae deletion strains, locus YNL207W, strain RIO2, active compounds read low
[80] = S. cerevisiae deletion strains, locus YNL222W, strain SSU72, active compounds read low
[81] = S. cerevisiae deletion strains, locus YNL307C, strain MCK1 (second series), active compounds read low
[82] = S. cerevisiae deletion strains, locus YOL078W, strain AVO1, active compounds read low
[83] = S. cerevisiae deletion strains, locus YOL136C, strain PFK27, active compounds read low
[84] = S. cerevisiae deletion strains, locus YOR061W, strain CKA2, active compounds read low
[85] = S. cerevisiae deletion strains, locus YOR119C, strain RIO1, active compounds read low
[86] = S. cerevisiae deletion strains, locus YOR231W, strain MKK1, active compounds read low
[87] = S. cerevisiae deletion strains, locus YOR329C, strain SCD5, active compounds read low
[88] = S. cerevisiae deletion strains, locus YPL031C, strain PHO85, active compounds read low
[89] = S. cerevisiae deletion strains, locus YPL153C, strain RAD53, active compounds read low
[90] = S. cerevisiae deletion strains, locus YPL204W, strain HRR25, active compounds read low
[91] = S. cerevisiae deletion strains, locus YPL209C, strain IPL1, active compounds read low
[92] = S. cerevisiae deletion strains, locus YPL256C, strain CLN2, active compounds read low
[93] = S. cerevisiae deletion strains, locus YPR025C, strain CCL1, active compounds read low
[94] = S. cerevisiae deletion strains, locus YPR106W, strain ISR1, active compounds read low
[95] = S. cerevisiae deletion strains, locus YPR111W, strain DBF20, active compounds read low
[96] = S. cerevisiae deletion strains, strain NNK1, active compounds read low
[97] = S. cerevisiae deletion strains, strain TSCII, active compounds read low

Measured: normalized growth

CCOC(=O)N/N=C\c1ccccc1OCC
inactive: [1] 1.02 | [2] 0.998 | [3] 1.02 | [4] 1.01 | [5] 1.02 | [6] 0.923 | [7] 1.02 | [8] 1 | S. cerevisiae deletion strains, locus YGR229C, strain SMI1, active compounds read low 1.01 | [9] 1.02 | [10] 0.992 | [11] 1.02 | [12] 0.985 | S. cerevisiae deletion strains, locus YKL190W, strain CNB1, active compounds read low 1 | [13] 0.931 | [14] 0.995 | [15] 1.04 | [16] 0.917 | [17] 1.02 | [18] 0.997 | [19] 1.03 | S. cerevisiae deletion strains, locus YNL128W, strain TEP1, active compounds read low 1.01 | [20] 1.02 | [21] 1.03 | [22] 1 | [23] 1.02 | [24] 1.06 | [25] 0.98 | [26] 1.02 | [27] 1.03 | [28] 1.01

COCCCNC(=S)N/N=C\c1cc(Cl)cc(Cl)c1O
active: [9] 0.797 | [92] 0.859
inactive: [29] 0.958 | [30] 0.946 | [31] 0.957 | [32] 0.956 | [33] 0.965 | [34] 0.951 | [35] 0.951 | [4] 0.959 | [36] 0.961 | [37] 0.958 | [38] 0.942 | [39] 0.956 | [40] 0.947 | [41] 0.951 | [42] 0.914 | [43] 0.944 | [44] 0.924 | [45] 0.952 | [46] 0.958 | [47] 0.954 | [48] 0.962 | [49] 0.968 | [50] 0.927 | [51] 0.942 | [52] 0.783 | [53] 0.903 | [54] 0.983 | [55] 0.853 | [56] 0.957 | [57] 0.904 | [58] 0.924 | [59] 0.918 | [60] 0.957 | [61] 0.887 | [62] 0.957 | [63] 0.936 | [64] 0.953 | [65] 0.946 | [66] 0.953 | [67] 0.953 | [68] 0.904 | [69] 0.924 | [70] 0.889 | [71] 0.95 | [72] 0.956 | [73] 0.943 | [74] 0.962 | [75] 0.963 | [76] 0.903 | [77] 0.959 | [78] 0.988 | [79] 0.957 | [80] 0.962 | [81] 0.909 | [82] 0.962 | [83] 0.953 | [84] 0.951 | [85] 0.989 | [86] 0.943 | [87] 0.96 | [88] 0.904 | [89] 0.903 | [90] 0.882 | [91] 0.962 | [93] 0.961 | [94] 0.955 | [95] 0.96 | [96] 0.955 | [97] 0.956

CCOC(=O)N/N=C\c1cc(Cl)cc(Cl)c1O
active: [52] 0.251 | [9] 0.512 | [62] 0.473 | [63] 0.72 | [68] 0.67 | [69] 0.727 | [70] 0.425 | [73] 0.714 | [76] 0.679 | [78] 0.556 | [81] 0.621 | [84] 0.471 | [89] 0.67 | [92] 0.641
inactive: [29] 0.948 | [30] 0.95 | [31] 0.928 | [32] 0.951 | [33] 0.938 | [34] 0.941 | [35] 0.942 | [4] 0.95 | [36] 0.935 | [37] 0.914 | [38] 0.824 | [39] 0.946 | [40] 0.928 | [41] 0.926 | [42] 0.741 | [43] 0.765 | [44] 0.828 | [45] 0.94 | [46] 0.931 | [47] 0.942 | [48] 0.87 | [49] 0.938 | [50] 0.737 | [51] 0.665 | [53] 0.626 | [54] 0.655 | [55] 0.586 | [56] 0.943 | [57] 0.535 | [58] 0.877 | [59] 0.785 | [60] 0.935 | [61] 0.743 | [64] 0.814 | [65] 0.74 | [66] 0.932 | [67] 0.756 | [71] 0.789 | [72] 0.948 | [74] 0.936 | [75] 0.956 | [77] 0.947 | [79] 0.931 | [80] 0.934 | [82] 0.94 | [83] 0.784 | [85] 0.729 | [86] 0.69 | [87] 0.943 | [88] 0.747 | [90] 0.706 | [91] 0.944 | [93] 0.934 | [94] 0.918 | [95] 0.92 | [96] 0.92 | [97] 0.952

COCCCNC(=S)N/N=C\c1cccc(OC)c1O
inactive: [1] 0.984 | [2] 1.02 | [3] 0.979 | [4] 0.998 | [5] 1.01 | [6] 0.928 | [7] 0.999 | [8] 0.991 | [9] 1.01 | [10] 1.01 | [11] 1.01 | [12] 0.979 | [13] 1.11 | [14] 0.997 | [15] 0.978 | [16] 1.08 | [17] 0.994 | [18] 0.991 | [19] 0.991 | S. cerevisiae deletion strains, locus YMR307W, strain GAS1, active compounds read low 0.951 | [20] 0.987 | [21] 1.04 | [22] 0.989 | [23] 0.982 | [24] 0.988 | [25] 0.856 | [26] 0.964 | [27] 0.94 | [28] 1.02
